Compound activity: PubChem BioAssay, several laboratories
Sampled rows, rich in hits. Any-hit rate of the full collection: about 27%.
CYP2C19 inh: blockers of cytochrome P450 2C19 activity – biochemical, luminescence, ADME assay, primary screen | CYP2C19 Supersomes, luciferin-H EGE luminescence, 30 min | 21% of 96,000 active | inhibition, % at 5 µM | P33261 | AID 778, 2007;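 active = CYP2C19 inhibition above a set limit at 5 µM in the primary screen, cut at about 50% in these data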
Target sequence (P33261 whole entry, looked up): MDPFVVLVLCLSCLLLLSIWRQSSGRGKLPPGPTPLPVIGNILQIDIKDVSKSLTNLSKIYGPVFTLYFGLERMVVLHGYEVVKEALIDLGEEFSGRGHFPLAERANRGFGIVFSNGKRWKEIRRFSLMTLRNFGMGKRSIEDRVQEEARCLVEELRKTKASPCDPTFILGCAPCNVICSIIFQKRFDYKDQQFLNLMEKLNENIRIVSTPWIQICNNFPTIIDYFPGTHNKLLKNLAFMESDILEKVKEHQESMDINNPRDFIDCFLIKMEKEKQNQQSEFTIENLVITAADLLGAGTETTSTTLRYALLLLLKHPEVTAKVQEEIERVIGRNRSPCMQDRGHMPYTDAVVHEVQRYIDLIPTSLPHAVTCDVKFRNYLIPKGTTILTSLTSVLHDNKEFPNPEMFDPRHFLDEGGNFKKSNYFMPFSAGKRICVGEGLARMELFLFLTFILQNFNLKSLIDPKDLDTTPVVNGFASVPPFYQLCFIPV
CYP2C19 act: human CYP2C19 activators, primary screen, biochemical, luminescence | Cytochrome P450 2C19 (Homo sapiens), P33261 | recombinant CYP2C19, luciferin-H EGE luminescence; stronger effect = higher value; 0 = fully inhibited enzyme, 1 = untreated enzyme | activation factor at 5 µM | 96,000 tested, under 10 active;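 active = activation factor of at least 2 at 5 µM in the primary screen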
CYP2C9 inh: blockers of cytochrome P450 2C9 activity – biochemical, luminescence, ADME assay, primary screen; P11712; 20% of 96,000 active; CYP2C9 Supersomes, luciferin-H conversion; inhibition, % at 5 µM;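 active = blocking of liver enzyme CYP2C9 beyond about 50% at 5 µM, limit read from the data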
sEH inhibitor: soluble epoxide hydrolase inhibitors, primary screen, biochemical, human sEH | Bifunctional epoxide hydrolase 2 (Homo sapiens), P34913 | recombinant human sEH enzymatic activity assay | inhibition, % at 2 µM | 0.34% of 91,000 active | AID 707, 2007; in the data active = inhibition above about 80%
CYP2C9 activ: human CYP2C9 activators, primary screen, biochemical, luminescence; AID 1024, 2008; activation factor at 5 µM; recombinant CYP2C9, luciferin-H conversion; stronger effect = higher value; factor 1 = untreated enzyme, 0 = blocked; 1.4% of 96,000 active;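 active = activation factor of 2 or more for CYP2C9 at a 5 µM dose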
sEH activator: soluble epoxide hydrolase activators, primary screen, biochemical, human sEH. 0.04% of 91,000 active. purified human sEH enzymatic activity, activator screen. activation, % at 2 µM; in the data active = activation above about 37%
Large screens that a line does not name were inactive.

CCC(c1nnnn1C(C)(C)CC)N(CCN1CCOCC1)Cc1cc2cc(C)ccc2[nH]c1=O (stereo not given)	CYP2C19 inh 81.9
c1ccc(NC(=NCc2ccco2)c2ccccc2)cc1	none
Cc1noc(C)c1COc1cccc(C(=O)OCCOc2ccc(F)cc2)c1	CYP2C19 inh 98, CYP2C9 inh 89
O=C(O)c1c(F)c(F)cc2ccccc12	none (no result: CYP2C19 inh, CYP2C19 act, CYP2C9 inh, CYP2C9 activ)
O=C(Nc1nc2ccc(S(=O)(=O)N3CCCCC3)cc2s1)c1ccncc1	CYP2C19 inh 86, CYP2C9 inh 84
CCN(CC)c1ccc(NS(=O)(=O)c2ccc3c(c2)oc(=O)n3C)c(C)c1	CYP2C19 inh 83.6, CYP2C9 inh 52.9
COC(=O)C1(C(=O)OC)NOC2C(=O)N(c3ccc(Cl)cc3Cl)C(=O)C21 (stereo not given)	none
CN(CCO)C1=CC(=O)CC(C)(C)C1	none (no result: CYP2C19 inh, CYP2C19 act, CYP2C9 inh, CYP2C9 activ)
CCOC(=O)c1sc(NC(=O)CN2C(=O)c3cccc4cccc(c34)C2=O)nc1C	none
COc1ccc(S(=O)(=O)N(C)CC(=O)NCc2cccnc2)cc1Cl	CYP2C19 inh 54
Cc1cccc(C)c1NC(=O)CN1C(=O)S/C(=C\c2cccn2-c2cccc(C(=O)O)c2)C1=O	CYP2C9 inh 86
CN(CC(=O)Nc1ccccc1C(=O)N1CCCC1)S(=O)(=O)c1ccc(Cl)cc1	none
CCN(CC)C(=O)c1n[nH]c(=O)c2ccccc12	none
Cc1cc(Cl)ccc1OCc1nc(-c2ccc(O)cc2)n[nH]1	CYP2C19 inh 96.8, CYP2C9 inh 93.8
COC(=O)COc1ccc(S(=O)(=O)Nc2ccc(C(N)=O)cc2)cc1	none
O=C(c1ccccc1)N1CCN(C2CC(=O)N(CCc3ccccc3)C2=O)CC1 (stereo not given)	none
Cc1cc(CN2CCOCC2)c(O)c(C2(C)CCCCC2)c1	none
CCC(CC)C(=O)Nc1cccc(C(=O)Nc2ccc(S(=O)(=O)Nc3ccc(C)cc3)cc2)c1	CYP2C19 inh 86.8, CYP2C9 inh 90.5
OC(CNCc1ccco1)Cn1c2ccc(Br)cc2c2cc(Br)ccc21 (stereo not given)	none
O=C(NCCO)c1cc2ccccc2c(=O)s1	none
CC(C)CCn1c(=O)c2ccccc2c2ccccc2c1=O	CYP2C19 inh 86, CYP2C9 inh 80
CCOC(=O)C1=C(N)OC2=C(C(=O)CC(C)(C)C2)C1C1CCCCC1 (stereo not given)	CYP2C9 inh 56.1
COc1ccc(CCNC(=O)COC(=O)c2ccc(Br)o2)cc1OC	CYP2C19 inh 71, CYP2C9 inh 80
CCc1nnc(NC(=O)CSc2nnc(CSc3nc(C)cc(C)n3)n2CC)s1	none (no result: CYP2C19 inh, CYP2C19 act, CYP2C9 inh, CYP2C9 activ)
CC(C)CC(=O)Nc1ccccc1-c1nnn(CC(=O)N2CCOCC2)n1	none
Cc1noc2ncnc(Sc3ccccc3Cl)c12	CYP2C19 inh 100.0, CYP2C9 inh 68.2
CC(=O)c1cccc(NC(=O)NCCS(C)=O)c1 (stereo not given)	none
CCOC(=O)N1CCC(N2C(=O)c3ccc(C(=O)NCc4ccc(F)cc4)cc3C2=O)CC1	CYP2C9 inh 58 (no result: sEH inhibitor, sEH activator)
Cc1cccn2cc(CNC(=O)C3CCCCC3)nc12	none (no result: CYP2C19 inh, CYP2C19 act, CYP2C9 inh, CYP2C9 activ)
COc1ccc2occ(C(=O)c3cccs3)c2c1	CYP2C19 inh 75, CYP2C9 inh 53
O=C(Nc1nc2ccc(S(=O)(=O)N3CCCCC3)cc2s1)c1cccnc1	none
CCCCC(c1nnnn1C1CCCC1)N1CCN(C2CCCCC2)CC1 (stereo not given)	none
O=S(=O)(c1ccccc1Cl)N1CCCC(c2nc(-c3cccnc3)no2)C1 (stereo not given)	CYP2C19 inh 95, CYP2C9 inh 79
CC(C)n1nc(C(=O)OCC(=O)c2c[nH]c3ccccc23)c2ccccc2c1=O	none
CC(C(=O)Nc1ccccc1C(=O)N1CCOCC1)N(c1ccccc1)S(C)(=O)=O (stereo not given)	none (no result: CYP2C19 inh, CYP2C19 act, CYP2C9 inh, CYP2C9 activ)
COc1ccc(Cl)cc1C(=O)NCC(C)C	CYP2C9 activ 3.1
O=C(Nc1ccc2nsnc2c1)c1cccs1	CYP2C19 inh 55
COc1ccccc1N1CCN(C(=O)CCNS(=O)(=O)c2ccc(Br)s2)CC1	CYP2C9 inh 80.0
COC(=O)C1CCN(C(=O)COC(=O)Cn2cnnn2)CC1	none
CC(=O)c1c(NCCc2ccccc2)cc(C)oc1=O	CYP2C19 inh 56.7
Cc1ccc(NCCC(=O)c2cccc([N+](=O)[O-])c2)c(C)c1	CYP2C19 inh 75
Cc1ccc(Cl)cc1Nc1nc(-c2sc(NC(=O)c3ccco3)nc2C)cs1	CYP2C9 inh 56.7
Cc1cccc(NS(=O)(=O)c2c(C)n[nH]c2C)c1	CYP2C19 inh 68.3, CYP2C9 inh 79.0
CCOc1ccc(C2CC(=O)NC(SCC(=O)OC)=C2C#N)cc1 (stereo not given)	CYP2C9 inh 69
CCCC(c1nnnn1CCc1ccccc1)N1CCC(C(N)=O)CC1 (stereo not given)	none (no result: CYP2C19 inh, CYP2C19 act, CYP2C9 inh, CYP2C9 activ)
N/C(=N\c1nc2ccccc2o1)NC(=O)c1ccc(F)cc1	none
CC12CCC(C(=O)Nc3ccccc3Br)(C/C1=N\O)C2(C)C (stereo not given)	none
O=C(c1ccccc1)c1ccc(OCC(O)CN2CCN(S(=O)(=O)N3CCCCC3)CC2)cc1 (stereo not given)	CYP2C19 inh 85, CYP2C9 inh 98
COc1cc(OC)cc(-c2cc3nc4c(c(N5CCN(c6ncccn6)CC5)n3n2)CCCC4)c1	CYP2C19 inh 95, CYP2C9 inh 94
N#Cc1cc(-c2ccc(Cl)cc2)cnc1Sc1ccc(F)cc1	none (no result: sEH inhibitor, sEH activator)
O=C1c2ccccc2C(=O)N1CCc1csc(-c2ccccc2)n1	CYP2C19 inh 100
Cn1nc(C(F)(F)F)cc1C(=O)NC1CCCCCC1	none
CCOC(=O)C1=C(C)NC(=O)NC1c1c(O)ccc2ccccc12 (stereo not given)	CYP2C19 inh 86 (no result: sEH inhibitor, sEH activator)
C=CCNC(=O)c1cccn1-c1ccsc1C(=O)OC	none
O=C(OCC(=O)N1CCc2ccccc21)c1ccc(Cl)nc1	none
Cc1ccc2c(c1)C1(OCCO1)C(=O)N2	none
Cc1cccc(C)c1NC1=NC(=S)N(c2ccccc2)C12CCOC(C)(C)C2 (stereo not given)	none
Cc1ccc(N(CC(=O)NCc2ccc3c(c2)OCO3)S(C)(=O)=O)cc1	CYP2C19 inh 55.2
CN(Cc1ccccc1)c1nc(N)c([N+](=O)[O-])c(Nc2cccc(F)c2)n1	CYP2C9 inh 78.6
CC(=O)Oc1c(S(=O)(=O)c2ccccc2)c(C)nn1C(C)(C)C	CYP2C19 inh 86
COCCN(CCOC)Cc1c(C)[nH]c2ccccc2c1=O	CYP2C19 inh 65
CCc1cccc(NC(=O)CN(C)S(=O)(=O)c2cccc3nsnc23)c1	none (no result: CYP2C19 inh, CYP2C19 act, CYP2C9 inh, CYP2C9 activ)
CCC1(CC)C(=O)NN(c2ccccc2)C1=O	none (no result: CYP2C19 inh, CYP2C19 act, CYP2C9 inh, CYP2C9 activ)
CCCC(=O)OCC(=O)Nc1cc(C(C)(C)C)nn1-c1ccccc1	none
C#CCOc1nc(OCC#C)nc(OCC#C)n1	CYP2C19 inh 89 (no result: sEH inhibitor, sEH activator)
